For some assays here: Results with a measured potency or affinity are listed apart. Activity calls are given as the source filed them.
Tests used:
[1] = compounds altering circadian rhythm period length – cell-based, LOPAC library, luminescence reporter (AID 2774; call rule not given here;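 note: values are relative to mean of DMSO wells on each plate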); conditions: circadian reporter cells, at 7 µM, actives lie on both sides
[2] = test system: Hepatitis C virus NS3 helicase; assay: blockers of NS3h binding to ssDNA – biochemical, fluorescence polarization, LOPAC1280 library, primary screen (AID 687035; in the data active = inhibition above about 37%); conditions: Purified HCV NS3 helicase, Cy5-dT15 ssDNA binding fluorescence polarization; stronger effect = higher value; concentration not given here
[3] = compounds altering Cy5-DNA-NS3h complex signal – biochemical, LOPAC1280, artefact control for HCV NS3 helicase inhibitor project (AID 687037; call rule not given here); conditions: Cy5-DNA-NS3h complex fluorescence interference counterscreen
[4] = blockers of cellular phospholipid synthesis – cell-based, LOPAC library, screen 4, primary screen (AID 1347384; call rule not given here); conditions: animal cells, phospholipid biosynthesis inhibition screen; at 10 µM
[5] = compounds altering viability of human ES cells (AID 493140; call rule not given here;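 note: cells exposed to compounds for four days before counting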); conditions: human embryonic stem cell survival screen; stronger effect = higher value
[6] = chitosan synthesis blockers in C. neoformans – flow cytometry, Cibacron Brilliant Red staining (AID 1347148; call rule not given here;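 note: compound exposure lasted three days at 37 degrees C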); conditions: Cryptococcus neoformans chitosan, stronger effect = lower value; at 99.1 µM unless noted
[7] = biological target: Calcium-dependent protein kinase 1 (Plasmodium falciparum (isolate 3D7)) (UniProt P62344); assay: PfCDPK1 kinase inhibitors, biochemical, TCAMS library (AID 1159585; cut-off not given, nearly all actives have IC50 up to about 0.98 µM;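 note: inhibitors leave more ATP so luminescence rises with inhibition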); conditions: recombinant PfCDPK1, Kinase-Glo ATP depletion luminescence
Chain of Calcium-dependent protein kinase 1 (Plasmodium falciparum (isolate 3D7)) (P62344 whole entry, looked up): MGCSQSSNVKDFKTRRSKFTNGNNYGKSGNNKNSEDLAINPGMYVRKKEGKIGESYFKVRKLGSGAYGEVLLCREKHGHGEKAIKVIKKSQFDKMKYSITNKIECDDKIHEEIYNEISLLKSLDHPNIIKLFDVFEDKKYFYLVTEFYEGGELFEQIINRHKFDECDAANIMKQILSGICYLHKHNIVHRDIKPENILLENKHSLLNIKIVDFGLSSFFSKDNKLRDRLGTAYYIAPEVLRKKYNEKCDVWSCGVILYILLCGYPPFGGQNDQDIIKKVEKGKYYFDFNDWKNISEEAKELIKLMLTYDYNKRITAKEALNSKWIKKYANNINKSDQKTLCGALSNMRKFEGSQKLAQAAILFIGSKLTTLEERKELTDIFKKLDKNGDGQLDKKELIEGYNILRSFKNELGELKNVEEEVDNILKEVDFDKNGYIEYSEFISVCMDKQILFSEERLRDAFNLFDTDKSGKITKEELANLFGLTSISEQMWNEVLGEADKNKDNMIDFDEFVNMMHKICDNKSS

[8] = biological target: Plasmodium falciparum protein kinase 6 (PK6, PF3D7_1337100) (UniProt Q8IDW1); assay: PfPK6 kinase inhibitors, biochemical, TCAMS library (AID 1159586; call rule not given here); conditions: recombinant PfPK6, Kinase-Glo ATP depletion luminescence
Chain of Plasmodium falciparum protein kinase 6 (PK6, PF3D7_1337100) (Q8IDW1 1-305): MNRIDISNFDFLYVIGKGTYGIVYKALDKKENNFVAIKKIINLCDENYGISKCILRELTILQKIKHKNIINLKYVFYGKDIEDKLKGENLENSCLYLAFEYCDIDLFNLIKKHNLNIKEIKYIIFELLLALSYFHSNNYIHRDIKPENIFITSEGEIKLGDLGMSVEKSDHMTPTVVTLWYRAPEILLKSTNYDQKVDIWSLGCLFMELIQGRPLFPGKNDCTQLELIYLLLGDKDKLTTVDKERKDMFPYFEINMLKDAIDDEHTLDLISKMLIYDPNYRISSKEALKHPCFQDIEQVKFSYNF

[9] = drug combination growth inhibition, ovarian cancer – cell-based, oncology-focused library, rucaparib conditional, profiling panel (AID 1508598); conditions: patient-derived ovarian cancer cells, CellTiter-Glo viability, 144 h, stronger effect = lower value
[10] = biological target: Tyrosine-protein kinase ABL1 (Homo sapiens) (UniProt P00519); assay: PubChem AID 493040; conditions: kinase panel binding, pKi
Chain of Tyrosine-protein kinase ABL1 (Homo sapiens) (P00519 whole entry, looked up): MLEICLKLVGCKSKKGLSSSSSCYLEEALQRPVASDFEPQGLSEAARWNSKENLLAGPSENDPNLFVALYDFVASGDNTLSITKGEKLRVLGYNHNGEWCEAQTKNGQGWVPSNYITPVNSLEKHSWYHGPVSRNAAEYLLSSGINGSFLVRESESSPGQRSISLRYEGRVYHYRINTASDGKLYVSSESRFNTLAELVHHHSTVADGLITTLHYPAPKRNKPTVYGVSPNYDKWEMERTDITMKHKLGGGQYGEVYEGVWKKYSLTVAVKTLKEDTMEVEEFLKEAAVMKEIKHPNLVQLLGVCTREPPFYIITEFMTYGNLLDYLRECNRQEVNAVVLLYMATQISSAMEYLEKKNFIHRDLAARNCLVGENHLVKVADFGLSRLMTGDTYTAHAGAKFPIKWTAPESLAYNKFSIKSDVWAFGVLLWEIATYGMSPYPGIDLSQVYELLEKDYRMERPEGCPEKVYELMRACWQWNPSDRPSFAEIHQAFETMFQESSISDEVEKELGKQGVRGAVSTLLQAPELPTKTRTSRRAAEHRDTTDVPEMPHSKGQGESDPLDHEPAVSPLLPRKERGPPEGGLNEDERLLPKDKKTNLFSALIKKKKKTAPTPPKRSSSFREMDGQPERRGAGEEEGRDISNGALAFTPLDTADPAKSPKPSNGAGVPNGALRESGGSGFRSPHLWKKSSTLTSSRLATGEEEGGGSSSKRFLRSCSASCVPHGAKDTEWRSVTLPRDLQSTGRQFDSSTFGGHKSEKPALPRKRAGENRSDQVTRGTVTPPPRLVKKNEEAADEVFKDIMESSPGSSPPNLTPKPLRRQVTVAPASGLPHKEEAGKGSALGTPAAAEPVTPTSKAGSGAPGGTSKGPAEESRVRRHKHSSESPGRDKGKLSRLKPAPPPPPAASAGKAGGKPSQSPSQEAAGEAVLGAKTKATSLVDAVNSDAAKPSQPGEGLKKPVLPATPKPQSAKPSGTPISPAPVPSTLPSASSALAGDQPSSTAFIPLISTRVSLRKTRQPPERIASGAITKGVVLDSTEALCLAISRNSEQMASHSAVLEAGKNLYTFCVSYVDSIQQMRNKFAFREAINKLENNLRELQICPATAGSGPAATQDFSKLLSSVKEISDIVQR

[11] = liver-stage malaria parasite load reduction – cell-based, known kinase inhibitor set, luminescence, hepatoma host viability (AID 624392; call rule not given here;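 note: infected cells incubated roughly two days before readout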); conditions: Plasmodium liver stage in hepatoma cells, luciferase luminescence, concentration not given here; liver cell % of control: measured here: host liver cell viability; parasite % of control: stronger effect = lower value
[12] = altered dexamethasone sensitivity, NF-kB reporter, cell-based, luciferase, IL-1B stimulus (AID 624486; call rule not given here;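 for percent of negative control (+Dex): 100% = mean signal of vehicle control wells on the plate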); conditions: IL-1B + dexamethasone, luminescence; percent of negative control (+Dex): actives lie on both sides, concentration not given here; z-score: measured here: IL-1B alone, no Dex
[13] = C. elegans survival during P. aeruginosa infection – whole organism (AID 651566; call rule not given here;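 note: tested at 14 µM; sign flipped so higher z means a lower ratio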); conditions: C. elegans killed by P. aeruginosa, survival ratio
[14] = pro-inflammatory signaling induction in mouse macrophages – cell-based, murine, luminescence (AID 652131; call rule not given here); conditions: murine macrophage pro-inflammatory reporter, stronger effect = higher value
[15] = biological target: Cellular tumor antigen p53 (Homo sapiens) (UniProt P04637); assay: GFP-p53 level modulators in HPV16+ cells – imaging, known kinase inhibitor set, EGFP/DsRed ratio (AID 1053116; call rule not given here;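 note: cells exposed to compounds for 24 h at 37 °C before reading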); conditions: GFP-p53 stability, stronger effect = higher value; EGFP object count: measured here: GFP-p53 positive objects count
Chain of Cellular tumor antigen p53 (Homo sapiens) (P04637 whole entry, looked up): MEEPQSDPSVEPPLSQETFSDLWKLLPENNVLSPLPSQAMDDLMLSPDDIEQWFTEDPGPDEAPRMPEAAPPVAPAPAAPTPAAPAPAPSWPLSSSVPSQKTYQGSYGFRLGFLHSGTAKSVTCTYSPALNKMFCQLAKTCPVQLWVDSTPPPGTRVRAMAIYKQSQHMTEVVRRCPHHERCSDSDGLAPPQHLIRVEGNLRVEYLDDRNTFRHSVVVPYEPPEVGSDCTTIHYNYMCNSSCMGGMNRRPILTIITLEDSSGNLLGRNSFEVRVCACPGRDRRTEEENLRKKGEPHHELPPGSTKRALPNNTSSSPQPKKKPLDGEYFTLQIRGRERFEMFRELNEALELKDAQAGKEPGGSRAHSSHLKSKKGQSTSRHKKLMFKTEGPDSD

[16] = inducers of IRF3 signaling, differentiated THP-1 – cell-based, PMA-stimulated THP-1, luminescence (AID 1053176; call rule not given here); conditions: PMA-differentiated THP-1, IRF3 reporter luminescence; stronger effect = higher value
[17] = MELAS cybrid and Rieske KO viability enhancers – cell-based, MELAS cybrids, Rieske KO mouse fibroblasts, CellTiter-Glo, primary screen (AID 1508586;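 active = mean z-score across replicates of 1.96 or higher in either the MELAS or the Rieske mutant cell line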;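 note: z relative to plate mean and SD of compound and empty wells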); conditions: low glucose
[18] = MELAS cybrid survival, CellTiter-Glo 48 h, stronger effect = higher value
[19] = Rieske KO mouse fibroblast survival, CellTiter-Glo 72 h

With CN(C)c1cc2c(Nc3ccc4c(cnn4Cc4ccccc4)c3)ncnc2cn1 the period change [1] was 0.33 h (inactive), the inhibition [2] was -1% (inactive) and the fluorescence ratio (interference) [3] was 1 (inactive). For the same molecule, the outcome [4] was “inactive”.

In the case of Cn1cc(C2=C(c3cn(CCCSC(=N)N)c4ccccc34)C(=O)NC2=O)c2ccccc21, the survival [5] is reported as 72.7 (inactive) and the fold fluorescence [6] is reported as 10.1 [at 109.3 µM] (inactive).

With CN(C)c1cc2c(Nc3ccc4nc(Cc5ccccc5)[nH]c4c3)ncnc2cn1 the outcome [7] was “inactive” and the outcome [8] was “inactive”.

For Cc1ccc(O)cc1Nc1ccnc2cc(-c3ccccn3)ccc12, the outcome [7] was “inactive” and the outcome [8] was “inactive”.

In the case of NC(=O)c1ccc(-c2nc(-c3ccc4c(c3)OCO4)c(-c3ccccn3)[nH]2)cc1, the fold fluorescence [6] is reported as 18.6 [at 130.1 µM] (inactive), the viability ([9]; at 0.000305 µM, OCI-C5x cells, with rucaparib 10 µM, 100% = cells with rucaparib alone) is reported as 134% (inactive) and the viability ([9]; at 0.000305 µM, OCI-C5x cells, without rucaparib) is reported as 138% (inactive). The viability ([9]; at 0.000305 µM, OCI-P5x cells, with rucaparib 20 µM, 100% = cells with rucaparib alone) was 116% (inactive), the viability ([9]; at 0.000305 µM, OCI-P5x cells, without rucaparib) was 105% (inactive) and the viability ([9]; at 0.00122 µM, OCI-C5x cells, with rucaparib 10 µM, 100% = cells with rucaparib alone) was 135% (inactive). For the same molecule, the viability ([9]; at 0.00122 µM, OCI-C5x cells, without rucaparib) was 143% (inactive), the viability ([9]; at 0.00122 µM, OCI-P5x cells, with rucaparib 20 µM, 100% = cells with rucaparib alone) was 110% (inactive) and the viability ([9]; at 0.00122 µM, OCI-P5x cells, without rucaparib) was 103% (inactive). The viability ([9]; at 0.00488 µM, OCI-C5x cells, with rucaparib 10 µM, 100% = cells with rucaparib alone) was 139% (inactive), the viability ([9]; at 0.00488 µM, OCI-C5x cells, without rucaparib) was 135% (inactive) and the viability ([9]; at 0.00488 µM, OCI-P5x cells, with rucaparib 20 µM, 100% = cells with rucaparib alone) was 108% (inactive). For the same molecule, the viability ([9]; at 0.00488 µM, OCI-P5x cells, without rucaparib) was 99.5% (active), the viability ([9]; at 0.0195 µM, OCI-C5x cells, with rucaparib 10 µM, 100% = cells with rucaparib alone) was 136% (inactive) and the viability ([9]; at 0.0195 µM, OCI-C5x cells, without rucaparib) was 143% (inactive). The viability ([9]; at 0.0195 µM, OCI-P5x cells, with rucaparib 20 µM, 100% = cells with rucaparib alone) was 112% (inactive), the viability ([9]; at 0.0195 µM, OCI-P5x cells, without rucaparib) was 101% (inactive) and the viability ([9]; at 0.0781 µM, OCI-C5x cells, with rucaparib 10 µM, 100% = cells with rucaparib alone) was 130% (inactive). The viability ([9]; at 0.0781 µM, OCI-C5x cells, without rucaparib) was 147% (inactive), the viability ([9]; at 0.0781 µM, OCI-P5x cells, with rucaparib 20 µM, 100% = cells with rucaparib alone) was 106% (inactive) and the viability ([9]; at 0.0781 µM, OCI-P5x cells, without rucaparib) was 94.4% (active). The viability ([9]; at 0.313 µM, OCI-C5x cells, with rucaparib 10 µM, 100% = cells with rucaparib alone) was 130% (inactive), the viability ([9]; at 0.313 µM, OCI-C5x cells, without rucaparib) was 146% (inactive) and the viability ([9]; at 0.313 µM, OCI-P5x cells, with rucaparib 20 µM, 100% = cells with rucaparib alone) was 105% (inactive). The viability ([9]; at 0.313 µM, OCI-P5x cells, without rucaparib) was 102% (inactive), the viability ([9]; at 1.25 µM, OCI-C5x cells, with rucaparib 10 µM, 100% = cells with rucaparib alone) was 146% (inactive) and the viability ([9]; at 1.25 µM, OCI-C5x cells, without rucaparib) was 153% (inactive). For the same molecule, the viability ([9]; at 1.25 µM, OCI-P5x cells, with rucaparib 20 µM, 100% = cells with rucaparib alone) was 114% (inactive), the viability ([9]; at 1.25 µM, OCI-P5x cells, without rucaparib) was 92.1% (active) and the viability ([9]; at 5 µM, OCI-C5x cells, with rucaparib 10 µM, 100% = cells with rucaparib alone) was 198% (inactive). The viability ([9]; at 5 µM, OCI-C5x cells, without rucaparib) was 187% (inactive), the viability ([9]; at 5 µM, OCI-P5x cells, with rucaparib 20 µM, 100% = cells with rucaparib alone) was 102% (inactive) and the viability ([9]; at 5 µM, OCI-P5x cells, without rucaparib) was 93.9% (active). For the same molecule, the outcome [10] was “inactive”.

For Cc1ccc(NC(=O)CC2CC2)cc1-c1ccc(C(=O)NCC2CC2)cc1, the liver cell % of control [11] was 75.5%, the parasite % of control [11] was 149% (inactive) and the percent of negative control (+Dex) [12] was 98.5% (inactive). For the same molecule, the z-score [12] was 0.735, the z-score [13] was -1.18 (inactive) and the z-score [14] was 0.093 (inactive). The EGFP object count [15] was 6, the EGFP/DsRed ratio [15] was 0.154 (inactive) and the fraction signal [16] was -0.006 (inactive). For the same molecule, the z-score [17, 18] was -0.893 (inactive) and the z-score [17, 19] was -0.555.

In the case of COc1ccc2cc(-c3c(-c4ccncc4)nc(-c4ccc(S(C)=O)cc4)n3C)ccc2c1 (configuration not stated), the liver cell % of control [11] is reported as 117%, the parasite % of control [11] is reported as 121% (inactive) and the percent of negative control (+Dex) [12] is reported as 93.5% (inactive). The z-score [12] was 0.505, the z-score [13] was -0.78 (inactive) and the z-score [14] was 0.151 (inactive). For the same molecule, the EGFP object count [15] was 5, the EGFP/DsRed ratio [15] was 0.161 (inactive) and the fraction signal [16] was -0.0035 (inactive). For the same molecule, the z-score [17, 18] was -0.944 (inactive) and the z-score [17, 19] was -0.225.

In the case of NS(=O)(=O)c1ccc(NC2CC(c3ccc(O)c(F)c3)NN2)cc1 (configuration not stated), the liver cell % of control [11] is reported as 113%, the parasite % of control [11] is reported as 139% (inactive) and the percent of negative control (+Dex) [12] is reported as 94.5% (inactive). For the same molecule, the z-score [12] was -0.075, the z-score [13] was -1.04 (inactive) and the z-score [14] was -0.229 (inactive). For the same molecule, the EGFP object count [15] was 2.5, the EGFP/DsRed ratio [15] was 0.101 (inactive) and the fraction signal [16] was 0.0025 (inactive). The z-score [17, 18] was -0.752 (inactive) and the z-score [17, 19] was -0.137.

From PubChem BioAssay
